High-throughput results: PubChem, Broad Institute
T cruzi growth-1 – inhibitors of T. cruzi proliferation; T. cruzi beta-gal in NIH3T3, GalScreen luminescence, 90 h; inhibition, % at 8.34 µM; hit rate 5.9% among 77,000; AID 624255;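 active = mean inhibition above about 93%, with at least 55% of replicates each passing it, limit read from the data, passing the limit was not always enough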
Pf Dd2 inh – inhibitors of Plasmodium falciparum Dd2 growth. hit rate 2.3% among 94,000. activity change, % at 10 µM. AID 1159554. P. falciparum Dd2 growth, SYBR Green, 72 h; active compounds read low; in the data active = activity change below about -80%
C diff HTS – inhibitors of Clostridium difficile growth. Clostridium difficile clinical isolate growth, OD600, 24 h; active compounds read low. growth activity, negative = inhibition, % at 16 µg/mL (by protocol). AID 1259249. hit rate 0.25% among 86,000;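 active = mean growth activity at or below -80% and every replicate also at or below -80%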;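 note: 0% = DMSO wells and -100% = levofloxacin 16 µg/mL wells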
T cruzi growth-2 – Trypanosoma cruzi proliferation inhibition | inhibition, % at 8.35 µM | hit rate 72% among 5,600 | T. cruzi beta-gal in NIH3T3, GalScreen luminescence, 90 h | shares compounds with T cruzi growth-1;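 active = mean replicate inhibition above about 95% and at least 55% of replicates individually reaching it, limit read from the data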
T cruzi growth-3 – Trypanosoma cruzi proliferation inhibition | inhibition, % at 2.09 µM | AID 651740 | shares compounds with T cruzi growth-1 | hit rate 21% among 5,600 | T. cruzi beta-gal in NIH3T3, GalScreen luminescence, 90 h;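 active = mean inhibition above about 95%, with at least 55% of replicates also reaching it, limit read from the data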;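 note: plate controls were neutral control median for no effect and positive control median for full effect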
NIH3T3 tox – kills mouse NIH/3T3 fibroblasts; shares compounds with T cruzi growth-1; NIH/3T3 viability, CellTiter-Glo ATP luminescence, 90 h; cytotoxicity (signal decrease), % at 8.35 µM; hit rate 14% among 5,600; AID 651742;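 active = mean signal decrease across replicates above about 35% based on untreated-well scatter, with enough replicates individually passing, limit read from the data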;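 note: 0% = median of neutral control wells and 100% = median of positive control wells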
3T3 cytotox 2 – kills mouse NIH/3T3 fibroblasts | shares compounds with T cruzi growth-1 | NIH/3T3 viability, CellTiter-Glo ATP luminescence, 90 h | inhibition, % at 24.9 µM | hit rate 56% among 5,600 | AID 651744;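 active = mean loss of cell viability signal at or above a set limit, and enough replicates individually reaching it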;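 note: 0% = median of neutral control wells and 100% = median of positive control wells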
* hit, by the source's call; ? = inconclusive; . = not tested or not shown. Compounds with a hit are over-represented: about 6.8% of the library has one in this group of screens.

SMILES	T cruzi growth-1	Pf Dd2 inh	C diff HTS	T cruzi growth-2	T cruzi growth-3	NIH3T3 tox	3T3 cytotox 2
COc1cccc(S(=O)(=O)N(C)C[C@@H]2Oc3ncc(C#CCC(C)C)cc3C(=O)N([C@H](C)CO)C[C@@H]2C)c1	-22	-15	-2	.	.	.	.
C[C@@H]1CN([C@H](C)CO)S(=O)(=O)c2ccc(C3=CCCCC3)cc2O[C@@H]1CN(C)C(=O)C1CCOCC1	.	15	4	.	.	.	.
COCC(=O)Nc1ccc2c(c1)[C@@H]1C[C@H](CC(=O)N[C@H](C)c3ccccc3)O[C@H](CO)[C@@H]1O2	-17	-4	-9	.	.	.	.
COc1ccc(S(=O)(=O)Nc2ccc3c(c2)C(=O)N([C@@H](C)CO)C[C@@H](C)[C@H](CN(C)C(=O)C2CCCCC2)OCCCC[C@H](C)O3)cc1	17	-57	-2	.	.	.	.
C[C@H]1CN([C@@H](C)CO)C(=O)c2cc(NC(=O)C3CC3)ccc2O[C@H]1CN(C)C(=O)Nc1cccc2ccccc12	18	-11	-7	.	.	.	.
CN1c2ccc(-c3cccc(C#N)c3)cc2[C@@H]2[C@@H](CCN2S(=O)(=O)c2ccccc2F)[C@@H]1CO	92*	-33	2	108*	70	?	6
COc1ccc2c3c(n(C)c2c1)[C@H](CO)N(C(=O)CN1CCOCC1)CC31CN(C(C)=O)C1	.	-1	3	.	.	.	.
CNC[C@H]1OCCCC[C@H](C)Oc2ccc(NS(=O)(=O)c3cn(C)cn3)cc2C(=O)N([C@H](C)CO)C[C@@H]1C	27	29	6	.	.	.	.
C[C@@H]1CN([C@@H](C)CO)S(=O)(=O)c2ccc(/C=C/c3ccccc3)cc2O[C@H]1CN(C)C(=O)c1ccc2c(c1)OCO2	118*	-87*	5	105*	85	42*	59*
Cc1ccc(S(=O)(=O)Nc2cccc3c2O[C@H](CN(C)C(=O)Nc2ccc(F)cc2)[C@@H](C)CN([C@@H](C)CO)C3=O)cc1	9	0	-2	.	.	.	.
C[C@@H]1CN([C@H](C)CO)C(=O)c2ccccc2-c2ccccc2CO[C@@H]1CN(C)C(=O)Cc1ccccc1	102*	0	-4	21	-53	-2	11
O=C(C[C@@H]1CC[C@H]2[C@@H](COC[C@@H](O)CN2Cc2nccs2)O1)NCc1ccc(Oc2ccccc2)cc1	.	4	-4	.	.	.	.
C[C@H](CO)N1C[C@H](C)[C@@H](CN(C)Cc2ccc(C(F)(F)F)cc2)OCCCC[C@H](C)Oc2ccc(NC(=O)Nc3cccc4ccccc34)cc2C1=O	?	14	-3	99*	107*	23	4
O=C(C[C@@H]1CC[C@H](NC(=O)c2ccc3c(c2)OCO3)[C@H](CO)O1)NCc1ccc(Cl)cc1	4	-2	5	.	.	.	.
CC(C)C#Cc1ccc2c(c1)O[C@@H](CN(C)C(=O)c1ccccc1)[C@H](C)CN([C@@H](C)CO)S2(=O)=O	92	-67	-5	.	.	.	.
Cc1noc(C)c1S(=O)(=O)Nc1ccc2c(c1)C(=O)N([C@@H](C)CO)C[C@H](C)[C@@H](CN(C)C(=O)Nc1ccc(C(F)(F)F)cc1)OCCCC[C@H](C)O2	125*	-77	-4	95*	111*	5	63*
CS(=O)(=O)N1[C@H](C#N)[C@@H](c2ccc(C#CC3CCCCC3)cc2)[C@H]1CO	79	-5	-10	.	.	.	.
COc1ccc(NC(=O)Nc2ccc3c(c2)C(=O)N([C@@H](C)CO)C[C@@H](C)[C@@H](CN(C)S(=O)(=O)c2c(C)noc2C)OCCCC[C@@H](C)O3)cc1	60	-78	-6	.	.	.	.
CN(C)C(=O)c1cccc(-c2ccc([C@H]3[C@H](CO)N4CCCCN(CCC(F)(F)F)C[C@@H]34)cc2)c1	105*	-20	4	109*	86	5	25*
COc1ccc(-c2ccc([C@H]3[C@@H](CO)N4CCCCN(C(=O)c5ccc6c(c5)OCO6)C[C@H]34)cc2)cc1	101*	-33	15	104*	66	49*	104*
C[C@@H](O)C#Cc1ccc([C@H]2[C@@H](CO)N3CCCCN(C(=O)c4ccc(F)cc4)C[C@H]23)cc1	99*	-30	-9	102*	15	-1	-12
CCCC#Cc1ccc([C@H]2[C@@H](C#N)N(C(=O)C3CCC3)[C@@H]2CO)cc1	99*	-33	-5	102*	100*	-25	-7
COc1ccc2c3c([nH]c2c1)[C@H](CO)N(Cc1ccncc1)CC31CN(S(C)(=O)=O)C1	.	-43	15	.	.	.	.
CC(C)C#Cc1cnc2c(c1)C(=O)N([C@H](C)CO)C[C@@H](C)[C@H](CN(C)C(=O)Nc1ccc(F)cc1)O2	63	-41	-3	.	.	.	.
O=C(C[C@@H]1CC[C@H]2[C@@H](COC[C@@H](O)CN2C(=O)c2ccccc2)O1)N1CCc2ccccc2C1	21	-1	1	.	.	.	.
COc1ccc(NC(=O)Nc2ccc3c(c2)CC(=O)N([C@H](C)CO)C[C@H](C)[C@@H](CN(C)S(=O)(=O)c2ccccc2)O3)cc1	-17	-1	3	.	.	.	.
